Results on 39 compounds are retold here after PubChem BioAssay (NCATS).

Inconclusive results are not listed. Active and inactive are the calls of the source. Calls follow the shape of the dose curve; as a rule, active = well fitted curve in the direction sought with a large enough effect; inconclusive = small, poorly fitted or top-dose-only effect, or another doubt; inactive = no such curve, though single readings can be large; an effect the other way counts as inactive or inconclusive.
Potency is read from the fitted curve at half-maximal effect.

The first test is described as follows: qHTS of pediatric cancer cell lines to identify multiple opportunities for drug repurposing: Primary screen for DAOY cells (AID 1347090). Also: nearly all actives have a fitted effect of over 55% in size. Particulars: DAOY medulloblastoma viability, CellTiter-Glo luminescence, 48 h; series mostly up to 46 µM. Put shortly: (§1)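 Viability measured as metabolically active cells via CellTiter-Glo luminescence following 48 hours of compound exposure, 11-point dilutions in confirmatory testing. 500-1,000 cells/well plated 5 hours before dosing; controls were DMSO and 2.3 µM bortezomib.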
Background: qHTS replaces the single test concentration by a dilution series.
Turning to `CN(C)CCN1C(=O)c2cccc3cc(N)cc(c23)C1=O`, the Potency was 23.5 µM (active).

As for `COC1=C(OC)C(=O)C(CC=C(C)CCC=C(C)CCC=C(C)CCC=C(C)CCC=C(C)CCC=C(C)CCC=C(C)CCC=C(C)CCC=C(C)CCC=C(C)C)=C(C)C1=O`, the Potency entry is “inactive”.

With `Cc1ccc([N+](=O)[O-])cc1S(=O)(=O)N(C)N=Cc1cnc2ccc(Br)cn12`, the Potency is 0.235 µM (active).

For `CCc1cnn2c(NCc3ccc[n+]([O-])c3)cc(N3CCCC[C@@H]3CCO)nc12`, the Potency was 0.0372 µM (active).

On to `Nc1nc2c(c(=O)[nH]1)N(C=O)[C@H](CNc1ccc(C(=O)N[C@@H](CCC(=O)O)C(=O)O)cc1)CN2`, for which the Potency entry was “inactive”.

As for `C[C@@H]1CC[C@@]2(OC1)OC1CC3C4CC=C5CC(O)CCC5(C)C4CCC3(C)C1[C@@H]2C` (some centres not stated), the Potency result is “inactive”.

On to `Cn1cnc(=N)c2[nH]cnc21`, for which the Potency was 1.18 µM (active).

Turning to `CC(C)n1cnc2c(NCCc3ccc(O)cc3)nc(-c3csc4ccccc34)nc21`, the Potency is 11.8 µM (active).

In the case of `COc1cc(C[C@@H](CO)[C@H](CO)Cc2ccc(O)c(OC)c2)ccc1O`, the Potency is 0.469 µM (active).

For the compound `Cc1ccc(-n2[nH]c(C)c(N=Nc3cccc(-c4cccc(C(=O)O)c4)c3O)c2=O)cc1C`, the Potency is 18.7 µM (active).

Turning to `c1cncc(CN2CCC(n3ncc4c(N5CCOCC5)nc(-c5ccc6[nH]ccc6c5)nc43)CC2)c1`, the Potency is 18.7 µM (active).

`COc1cc2c(Nc3ccc(Cl)c(Cl)c3F)ncnc2cc1OCC1C[C@@H]2CN(C)C[C@H]2C1`: the Potency was 0.935 µM (active).

As for `COC(=O)[C@H](CCCN=C(N)N)NS(=O)(=O)c1ccc(C)cc1`, the Potency entry was “inactive”.

In the case of `c1ccc2c(Oc3nc(Nc4ccc(N5CCOCC5)cc4)c4ncn(C5CCCCC5)c4n3)cccc2c1`, the Potency entry was “inactive”.

Consider `C=CC(=O)Nc1ccc2ncnc(Nc3ccc(OCc4cccc(F)c4)c(Cl)c3)c2c1`, for which the Potency is 0.0469 µM (active).

Take `O=C1CSC(=O)N1C(CCc1ccncc1)COc1ccc(-c2cccc([N+](=O)[O-])c2)cc1` (configuration not stated): the Potency was 7.43 µM (active).

Regarding `Cc1ncc(-c2ccnc(Nc3ccc(S(C)(=O)=O)cc3)n2)n1C(C)C`, the Potency was 4.69 µM (active).

With `Cn1cc(-c2ccc3ncc(Cc4ccc5ncccc5c4)n3n2)cn1`, the Potency result was “inactive”.

For `C=CC1=C(C(=O)O)N2C(=O)[C@@H](NC(=O)C(=NO)c3csc(N)n3)[C@H]2SC1`, the Potency result is “inactive”.

Consider `COc1ccc(Nc2nccc(NCCO)n2)cc1`, for which the Potency entry was “inactive”.

Turning to `C[C@@H]1C(=O)O[C@H]2CC34[C@H]5C[C@@H](C(C)(C)C)C36[C@H](OC(=O)[C@@H]6O)O[C@@]4(C(=O)O5)[C@]21O` (some centres not stated), the Potency entry was “inactive”.

Turning to `CC(=O)SCC(Cc1ccccc1)C(=O)NCC(=O)OCc1ccccc1` (configuration not stated), the Potency was 2.35 µM (active).

Consider `CCC(C=C[C@@H]1OC(=O)C=C[C@H]1C)=C[C@H](C)CC=CC(C)=C[C@@H](C)C(=O)[C@@H](C)[C@H](O)[C@@H](C)CC(C)=CC(=O)O`, for which the Potency was 0.0782 µM (active).

For `C#Cc1cccc(Nc2ncnc3cc(OCCOC)c(OCCO)cc23)c1`, the Potency is 3.72 µM (active).

On to `CCS(=O)(=O)Nc1ccc2[nH]c(O)c(C(=Nc3ccc(CN4CCCCC4)cc3)c3ccccc3)c2c1`, for which the Potency is 7.43 µM (active).

As to `COc1ccc(C[C@@H](C)[C@@H](C)Cc2ccc(OC)c(OC)c2)cc1OC`, the Potency is 0.235 µM (active).

In the case of `Cc1nc(NC(=O)N2CCC[C@@H]2C(N)=O)sc1-c1ccnc(C(C)(C)C(F)(F)F)c1`, the Potency was 7.43 µM (active).

For the compound `c1coc(CNc2ncnc3nc[nH]c23)c1`, the Potency entry is “inactive”.

As to `CC(C=CC=C(C)C=CC1=C(C)CCCC1(C)C)=CC=CC=C(C)C=CC=C(C)C=CC1=C(C)CCCC1(C)C`, the Potency was 18.7 µM (active).

`CC(C)[C@H](CO)Nc1nc(Nc2cccc(Cl)c2)c2ncn(C(C)C)c2n1`: the Potency is 18.7 µM (active).

As to `N#CC(=C(O)c1ccc(Cl)cc1Cl)c1nc2cc(Cl)ccc2c(=O)[nH]1`, the Potency result is “inactive”.

`CC[C@H](CC[C@@H](C)[C@H]1CC[C@H]2[C@@H]3CC=C4C[C@@H](O)CC[C@]4(C)[C@@H]3CC[C@]12C)C(C)C`: the Potency entry is “inactive”.

Consider `NC(=O)Nc1sc(-c2ccc(F)cc2)cc1C(N)=O`, for which the Potency was 0.469 µM (active).

On to `COc1cc(OC)cc(-c2ccc3ncc4ccc(=O)n(-c5ccc(N6CCNCC6)c(C(F)(F)F)c5)c4c3c2)c1`, for which the Potency is 2.96 µM (active).

A further test is described as follows: qHTS of pediatric cancer cell lines to identify multiple opportunities for drug repurposing: Primary screen for SJ-GBM2 cells (AID 1347091). The note with it: SJ-GBM2 viability, CellTiter-Glo luminescence, 48 h; series mostly up to 46 µM. In outline:
as §1
In the case of `CN(C)CCN1C(=O)c2cccc3cc(N)cc(c23)C1=O`, the Potency is 14.8 µM (active).

With `COC1=C(OC)C(=O)C(CC=C(C)CCC=C(C)CCC=C(C)CCC=C(C)CCC=C(C)CCC=C(C)CCC=C(C)CCC=C(C)CCC=C(C)CCC=C(C)C)=C(C)C1=O`, the Potency entry was “inactive”.

Consider `COc1cc(C(C)C)c(Oc2cnc(NC(CO)CO)nc2N)cc1I`, for which the Potency entry is “inactive”.

Regarding `Nc1nc2c(c(=O)[nH]1)N(C=O)[C@H](CNc1ccc(C(=O)N[C@@H](CCC(=O)O)C(=O)O)cc1)CN2`, the Potency result is “inactive”.

In the case of `CC(C)c1cc(C(C)C)c(CC(=O)NS(=O)(=O)Oc2c(C(C)C)cccc2C(C)C)c(C(C)C)c1`, the Potency was 11.8 µM (active).

Regarding `C[C@@H]1CC[C@@]2(OC1)OC1CC3C4CC=C5CC(O)CCC5(C)C4CCC3(C)C1[C@@H]2C` (some centres not stated), the Potency entry was “inactive”.

`Cn1cnc(=N)c2[nH]cnc21`: the Potency is 1.48 µM (active).

Consider `Cn1cc(-c2cnn3c(N)c(Br)c([C@H]4CCCNC4)nc23)cn1`, for which the Potency is 0.235 µM (active).

`c1cncc(CN2CCC(n3ncc4c(N5CCOCC5)nc(-c5ccc6[nH]ccc6c5)nc43)CC2)c1`: the Potency is 3.32 µM (active).

As for `C=CCNc1c(O)cc2c(O)c1C[C@@H](C)C[C@H](OC)[C@@H](O)[C@@H](C)C=C(C)[C@H](OC(N)=O)[C@@H](OC)C=CC=C(C)C(=O)N2`, the Potency was 0.526 µM (active).

Consider `COc1cc2c(Nc3ccc(Cl)c(Cl)c3F)ncnc2cc1OCC1C[C@@H]2CN(C)C[C@H]2C1`, for which the Potency is 7.43 µM (active).

For the compound `CCCCCCCCc1ccc(CCC(N)(CO)CO)cc1`, the Potency is 14.8 µM (active).

Take `COC(=O)[C@H](CCCN=C(N)N)NS(=O)(=O)c1ccc(C)cc1`: the Potency result is “inactive”.

In the case of `Cc1ncc(-c2ccnc(Nc3ccc(S(C)(=O)=O)cc3)n2)n1C(C)C`, the Potency was 1.32 µM (active).

With `Cn1cc(-c2ccc3ncc(Cc4ccc5ncccc5c4)n3n2)cn1`, the Potency is 0.0093 µM (active).

In the case of `C=CC1=C(C(=O)O)N2C(=O)[C@@H](NC(=O)C(=NO)c3csc(N)n3)[C@H]2SC1`, the Potency entry was “inactive”.

For `CC(=O)SCC(Cc1ccccc1)C(=O)NCC(=O)OCc1ccccc1` (configuration not stated), the Potency is 5.9 µM (active).

For the compound `C#Cc1cccc(Nc2ncnc3cc(OCCOC)c(OCCO)cc23)c1`, the Potency was 5.26 µM (active).

With `Cc1nc(NC(=O)N2CCC[C@@H]2C(N)=O)sc1-c1ccnc(C(C)(C)C(F)(F)F)c1`, the Potency was 5.9 µM (active).

On to `CC(C)[C@H](CO)Nc1nc(Nc2cccc(Cl)c2)c2ncn(C(C)C)c2n1`, for which the Potency is 16.6 µM (active).

For `N#CC(=C(O)c1ccc(Cl)cc1Cl)c1nc2cc(Cl)ccc2c(=O)[nH]1`, the Potency result is “inactive”.

With `CC[C@H](CC[C@@H](C)[C@H]1CC[C@H]2[C@@H]3CC=C4C[C@@H](O)CC[C@]4(C)[C@@H]3CC[C@]12C)C(C)C`, the Potency entry is “inactive”.

Regarding `NC(=O)Nc1sc(-c2ccc(F)cc2)cc1C(N)=O`, the Potency was 0.372 µM (active).
